Assay outcomes from PubChem.
Shown are actives, neighbours in structure and some others; about 3.9% of the full set was active somewhere.
Autofluor counter: flagged as autofluorescent in microsphere protease counterscreen; compound autofluorescence counterscreen, microsphere flow cytometry; hits give high values; fluorescence intensity (test concentration not listed); 360,000 compounds, 3.1% hits; in the data active = fluorescence intensity above about 16000; inconclusive = no clear call, values can overlap the other calls
Anthrax LF inh2: blocks Bacillus anthracis lethal factor protease. P15917. inhibition, % at 10 µM. multiplex microsphere protease cleavage assay, LF. 360,000 compounds, 0.12% hits. AID 588501
Target sequence (P15917 whole entry, looked up): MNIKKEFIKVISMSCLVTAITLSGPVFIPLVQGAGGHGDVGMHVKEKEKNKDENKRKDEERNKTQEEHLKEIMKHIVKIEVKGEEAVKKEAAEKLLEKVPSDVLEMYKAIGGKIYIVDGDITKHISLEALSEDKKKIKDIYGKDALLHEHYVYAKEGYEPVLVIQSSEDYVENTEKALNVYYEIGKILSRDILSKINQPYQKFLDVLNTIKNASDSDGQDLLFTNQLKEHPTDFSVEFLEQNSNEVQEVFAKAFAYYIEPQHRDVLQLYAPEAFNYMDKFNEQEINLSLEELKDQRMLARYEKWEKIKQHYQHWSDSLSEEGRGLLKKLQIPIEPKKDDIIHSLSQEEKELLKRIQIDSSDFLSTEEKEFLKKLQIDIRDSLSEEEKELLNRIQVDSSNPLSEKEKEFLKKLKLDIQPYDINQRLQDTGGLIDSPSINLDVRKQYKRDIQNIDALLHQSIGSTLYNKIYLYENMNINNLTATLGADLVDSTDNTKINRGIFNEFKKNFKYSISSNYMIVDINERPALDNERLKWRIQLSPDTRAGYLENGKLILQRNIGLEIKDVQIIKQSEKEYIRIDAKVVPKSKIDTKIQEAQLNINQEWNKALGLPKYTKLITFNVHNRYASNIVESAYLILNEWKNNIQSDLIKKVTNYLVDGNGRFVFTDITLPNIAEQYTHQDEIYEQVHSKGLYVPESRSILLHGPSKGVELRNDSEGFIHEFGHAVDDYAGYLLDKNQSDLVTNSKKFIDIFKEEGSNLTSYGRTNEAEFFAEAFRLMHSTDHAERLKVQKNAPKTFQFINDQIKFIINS
BoNT-A LC inh2: inhibitors of Botulinum neurotoxin A light chain protease; AID 588499; inhibition, % at 10 µM; multiplex microsphere protease substrate cleavage, flow cytometry; 360,000 compounds, 0.17% hits
Vc quorum ag: quorum light induction in luxS cqsA deficient V. cholerae. V. cholerae BH1578 lux reporter, luminescence, 6 h. activation, % at 18.7 µM. 350,000 compounds, 0.16% hits. AID 588436; in the data active = activation mostly above about 9.7%, no sharp cut-off; inconclusive = no clear call, values can overlap the other calls; inactive = mostly below about 3.7%
BoNT F protease: BoNT F light chain protease inhibition; Multiplex microsphere protease cleavage assay, flow cytometry; inhibition, % at 10 µM; 360,000 compounds, 0.22% hits; in the data active = inhibition above about 35%, passing the limit was not always enough; inconclusive = no clear call, values can overlap the other calls
MazF activator: MazEF (E. coli) toxin RNase activation. P0AE70. FAM/BHQ RNA-DNA oligo cleavage fluorescence, 5 h. activation, % at 20 µM. 350,000 compounds, 0.32% hits; in the data active = activation above about 50%
Numbers stand for hits; i = inactive; ? = inconclusive; nt = no result given; + = active, no number; ! = not confirmed by another sample. Rule as the data show it, unless noted: active = inhibition above about 30%; inconclusive = no clear call, values can overlap the other calls; inactive = below that.

SMILES	Autofluor counter	Anthrax LF inh2	BoNT-A LC inh2	Vc quorum ag	BoNT F protease	MazF activator
COc1ccc(C(=O)/C=C/Nc2cccc(O)c2)cc1	20620	i	?	i	i	i
CC(=NCc1cccnc1)c1c(O)n(-c2ccccc2)c(=O)[nH]c1=O	20066	i	i	i	i	i
Nc1nonc1-n1nnc(C(=O)N/N=C/c2ccc(Cl)cc2Cl)c1CN1CCOCC1	i	i	i	i	i	124.5
COc1ccc2nc(NC(=O)CC3Oc4ccccc4NC3=O)sc2c1 (stereo not given)	i	i	i	i	i	i
Cn1c(SC/C=C/c2ccccc2)nnc1-c1cnccn1	i	i	i	i	i	i
CC1(C(=O)NCc2ccc(Cl)c(Cl)c2)Oc2cccnc2NC1=O (stereo not given)	i	i	i	i	i	i
Cn1c(O)c(/C=C2\C=Nc3ccccc32)c(=O)n(C)c1=O	i	i	i	i	i	141.1
Cc1ccc2cc(C#N)c(SCc3nnc(-c4ccccc4[N+](=O)[O-])o3)nc2c1	i	i	i	i	i	i
Cc1ccc(S(=O)(=O)Cc2ccc(C(=O)N3CCN(c4ccccn4)CC3)o2)cc1	i	i	i	i	i	i
COC(=O)C(=Cc1ccc(-c2ccsc2C(=O)OC)o1)C(=O)OC	i	i	i	i	i	i
CN(CCC#N)C(=O)COC(=O)c1cc(Cl)cc(Cl)c1N	i	i	i	i	i	i
CCCn1c(O)c(N=NC(=O)CNC(=O)Cc2ccc(OC)cc2)c2ccccc21	i	i	i	439.4	i	i
O=C(CSc1ncnc2nc[nH]c12)NCCc1ccccc1	i	i	i	i	i	i
Nc1nc2c(ncn2[C@@H]2O[C@H](CNCc3ccccc3)[C@@H](O)[C@H]2O)c(=O)[nH]1	i	i	i	nt	i	nt
CC(=O)c1nn(-c2ccccc2)cc1C(=O)c1cccc(Br)c1	i	i	i	i	i	i
CCOC(=O)CSc1nc(C)c(C(C)=O)cc1C#N	23558	i	i	i	i	i
Cc1ccc(C)c(C(=O)COC(=O)c2cc([N+](=O)[O-])ccc2NCCO)c1	i	i	i	i	i	i
Cc1ccccc1-c1nc(CS(=O)CC(=O)NCCN2CCN(Cc3ccccc3)CC2)c(C)o1 (stereo not given)	21943	i	?	i	i	i
Cc1ccc(C)c(N(CC(=O)N/N=C/c2ccc(-c3ccc([N+](=O)[O-])cc3)o2)S(=O)(=O)c2ccccc2)c1	i	42.2	50.0	i	i	i
Cn1cnc(S(=O)(=O)NCc2ccc(Br)cc2)c1	i	i	i	i	i	i
CC1=C(C(=O)N(C(C)C)C(C)C)CC(CC(=O)NC2CC2)C(=O)N1Cc1ccc(F)cc1 (stereo not given)	i	i	i	nt	i	nt
O=C(CN1C(=O)/C(=C\C=C\c2ccccc2)SC1=S)Nc1ccc(F)cc1	i	i	34	i	i	i
Cn1cc(CN2CCN(c3ccccc3)CC2)c2ccccc21	21941	i	i	i	i	i
Cc1cc(C)n(CCCNC(=O)c2ccc(S(=O)(=O)NCc3ccco3)cc2)n1	21580	i	?	i	i	i
O=C(c1cccs1)N1CCc2ccccc21	21871	i	i	i	i	i
SMILES	Autofluor counter	Anthrax LF inh2	BoNT-A LC inh2	Vc quorum ag	BoNT F protease	MazF activator
O=C(c1ccco1)N1CCN(C2CC(=O)N(c3ccccc3)C2=O)CC1 (stereo not given)	i	i	i	i	i	i
Cc1nnc(SCC(=O)NC2CCCC2)n1C(C)C	i	i	i	i	i	i
Cc1ccc(-c2cc(C(=O)N3CCN(C(=O)c4ccco4)CC3)no2)cc1	20055	i	i	i	i	i
COCCNC(=O)Cn1cc(/C=C2\C(=O)NC(=O)N(c3ccccc3F)C2=O)c2ccccc21	i	i	i	i	i	+
N=c1c[n+](C2CCCCC2)[n-]o1	i	i	i	i	i	i
Cc1ccc(NC(=O)CSc2nnc(-c3cnccn3)n2-c2ccccc2)cc1	16733	i	?	i	i	i
Fc1ccc(COc2ccc(Br)cc2CNCc2ccncc2)cc1	i	i	i	i	i	i
COc1ccccc1-n1c(SCC(=O)Nc2ccccc2F)nc2[nH]ncc2c1=O	16242	i	?	i	i	i
C=CCn1c(CNC(=O)c2ccco2)nnc1SCC(=O)Nc1cccc(Br)c1	24230	i	i	i	i	i
CCCCOC(=O)Nc1ccc(C(=O)OC)cc1	21923	i	i	i	i	i
Cc1ccccc1-c1nnc(SCC(=O)NC2CCCC2)n1C	i	i	i	i	i	i
Nc1nonc1-n1nnc(C(=O)N/N=C/c2cccc(Cl)c2)c1CN1CCCC1	i	i	i	32.0	i	i
N#C/C(=C/Nc1ccccc1C(=O)O)C(N)=O	i	i	i	i	i	i
COc1ccc(NC(=O)c2cccnc2C(=O)O)c(OC)c1	20348	i	i	i	i	i
CCn1nnc(NC(=O)c2ccco2)n1	i	i	i	i	i	i
O=C(CNc1ccccc1)N/N=C/c1ccc([N+](=O)[O-])o1	24670	i	i	i	i	i
C=CCc1cccc(CNc2nc3ccccc3n2C(C)C)c1O	23489	i	?	i	i	i
O=C(Oc1ccc(N(Cc2cccs2)C2=NS(=O)(=O)c3ccccc32)cc1)c1ccc(Cl)cc1	i	i	i	i	i	i
O=c1ncn(-c2ccc(F)cc2)c2ncccc12	20412	i	?	i	i	i
O=C(CCN1CCOCC1)NNC(=O)Nc1cccc([N+](=O)[O-])c1	i	i	i	i	i	i
CCS(=O)(=O)N1CCC(C(=O)NCc2ccc3c(c2)OCO3)CC1	i	i	i	i	i	i
COc1cccc(/C=N/Nc2ncnc3scc(-c4ccccc4)c23)c1OC	21674	i	i	i	i	i
O=c1c2c(nc3n1CCCCC3)-c1ccccc1CC21CCCCC1	i	i	i	i	i	i
CCCCNS(=O)(=O)c1ccc(NS(=O)(=O)c2c(C)cc(C)cc2C)cc1	16873	i	?	i	i	i
CC1(C)CC(=O)c2c(O)cc(OCc3ccc([N+](=O)[O-])cc3)cc2O1	24979	i	?	i	i	i
CCN1c2ccccc2NC2N=C(OC)C(c3ccccc3)C21 (stereo not given)	25940	i	?	i	i	i
Cn1c(=O)cc(OCC(=O)NCCCN2CCN(c3ccccc3F)CC2)c2ccccc21	20602	i	i	i	i	i
C=CCn1c(SCC(=O)Nc2ccc3c(c2)OCCO3)nnc1-c1ccco1	16334	i	i	i	i	i
